# This is one part of a sample in which hits are shown more often than they occur.
# Tgondii IFNg – inhibitors of Toxoplasma gondii growth with IFN-gamma | 69,000 compounds, 3.8% hits | Toxoplasma gondii growth in IFN-gamma-treated host cells; stronger effect = lower value | activity change, negative = inhibition, % (concentration not given with the values); in the data active = activity change below about -70%, passing the limit was not always enough;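 also: host cells are HeLa cells infected with Toxoplasma gondii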
# An asterisk follows results filed as active; i = inactive; ! = not confirmed by another sample.
SMILES,Tgondii IFNg
CCOc1c2ccccc2nc2ccccc12,-123*
Cc1cc(C)nc(CN(C)C(=O)c2ccccc2C2CCNC2)c1 (centres undefined),-2
N#Cc1cccc(-c2ccc(C3[C@@H]4CN(C(=O)Nc5ccc(C(F)(F)F)cc5)C[C@H]3N4)cc2)c1 (some centres undefined),-73*!
CCOC(=O)c1cc(C)nc2c1c(=O)n(Cc1nc(-c3ccccc3OCC)oc1C)c(=O)n2C,-8
Cc1ccc(S(=O)(=O)Nc2ccc3c(c2)C(=O)N([C@H](C)CO)C[C@@H](C)[C@H](CN(C)Cc2ccc(C(F)(F)F)cc2)O3)cc1,-20
COC(=O)[C@@H]1C[C@@H](NC(=O)c2cn[nH]c2-c2cccc(OC)c2)CN1C,7
CCCN(CCC)S(=O)(=O)c1ccc(C(=O)Nc2ccc(F)cc2)cc1,-88*
O=C(Cn1ncc2c(N3CCCCC3)ncnc21)NC1CCN(Cc2ccccc2)CC1,-7
O=C(CN(Cc1ccccc1Cl)C(=O)C1CSC(=O)C1)NC1CCCCC1 (centres undefined),3
COc1ccc(S(=O)(=O)N(C)C[C@H]2Oc3c(NC(=O)c4nc5ccccc5s4)cccc3C(=O)N([C@@H](C)CO)C[C@@H]2C)cc1,-78*
CCOCCC(=O)N1CCc2c(c(C(=O)O)nn2C)C1,11
Cc1ccc(SCCC(=O)c2ccc(Cl)cc2)cc1,-10
C[C@H]1c2cccc(O)c2C(=O)C2C(=O)[C@]3(O)C(=O)C(C(N)=O)C(=O)[C@@H](N(C)C)[C@@H]3[C@@H](O)[C@@H]21 (some centres undefined),0
CCCCC(=O)Nc1ccc(-c2nc(-c3ccccc3)co2)cc1,5
COc1cccc(CC(=O)N2CC[C@H]3CN(Cc4cccnc4)S(=O)(=O)[C@@H]3CC2)c1,-34
O=C1CCc2cc(S(=O)(=O)NCC(c3ccccc3)c3c[nH]c4ccccc34)ccc2N1 (centres undefined),35
CCCCNC(=O)N1CCC2(CC1)COCCN(Cc1ccncc1)C2,-12
CCOCC1CN(C(=O)c2ccsc2)Cc2nn(C)cc21 (centres undefined),i
CCCCN(C)C(=O)c1ccc2ccc(N3CCN(CC4CC4)CC3)n2c1,20
CCOc1ccc(-c2nc(Cn3ccn4nc(-c5ccc6c(c5)OCO6)cc4c3=O)c(C)o2)cc1,4
c1ccc2nc(Cn3cnnc3)ccc2c1,19
C[C@@H](NCCc1ccc(O)cc1)[C@@H](O)c1ccc(O)cc1,-61
Cc1ccc(C(=O)CSc2nnc(-c3ccncc3)n2C)cc1,-3
CN(C)S(=O)(=O)N1CCO[C@H]2[C@@H](OCc3cccnc3)CC[C@H]21,2
COc1ccc(S(=O)(=O)Nc2ccc3c(c2)C(=O)N([C@@H](C)CO)C[C@@H](C)[C@@H](CN(C)Cc2ccc(C(F)(F)F)cc2)OCCCC[C@@H](C)O3)cc1,-109*
SMILES,Tgondii IFNg
CC1=C(C(=O)OCCN(Cc2ccccc2)c2ccccc2)C(c2cccc([N+](=O)[O-])c2)C(P2(=O)OCC(C)(C)CO2)=C(C)N1 (centres undefined),-13
Cc1cnc(NC(=O)C2CC(=O)N(c3ccc(OC(C)C)cc3)C2)s1 (centres undefined),-7
O=C(c1c(O)cccc1O)N1CCC(c2cc(Cc3ccccc3)[nH]n2)CC1,-1
Cc1cc(F)ccc1NC(=O)c1c(O)c2cccnc2n(-c2cccc(F)c2)c1=O,-91*
Cc1nc(-c2ccccc2)sc1C(=O)Oc1ccccc1N1CCOCC1,-56
Cc1ccc(NC(=O)N2CCC(c3nc(C(=O)N4CCCC4)c(C)o3)CC2)c(Cl)c1,10
Clc1ccc(-c2csc(-c3ccc(-n4cncn4)nc3)n2)cc1,4
CCCCCOc1ccc(C(=O)c2ccccc2)cc1,-11
O=C(CCC(=O)N1CCCC(O)(CO)C1)c1ccccc1 (centres undefined),-1
O=C(Cc1cccs1)N1CCc2c([nH]c3ccccc23)C1c1ccc(Cl)cc1 (centres undefined),-118*
CSc1ccc(C(=O)C2CCCN(S(=O)(=O)c3ccccc3)C2)cc1 (centres undefined),-30
COc1cc(-c2nc3c(C)cccc3cc2CO)cc(OC)c1OC,30
O=C(Nc1ccc(Cl)cc1)c1nc(Nc2ccccc2)c2ccccc2n1,96
COc1cc2sc(NC(=O)Cc3c(C)noc3C)nc2cc1Cl,-79*
COC(=O)c1c(NCc2ccccc2OC)c2cccc(Cl)c2[nH]c1=O,-4
Cc1nc(CCNC(=O)[C@H]2CCCN2S(=O)(=O)c2ccc(F)cc2)cs1,-3
CCOC(=O)c1ccc(N2CCCCC2)c(NS(=O)(=O)c2ccc(C)cc2)c1,-100*
O=C1CCC2(CCN(c3ncccn3)CC2)N1CC1CC1,128
O=C(NC[C@@]12COC[C@@H]1CN(Cc1nccs1)C2)c1ccco1,-47
O=C(c1ccco1)N1CCC2O[C@H](COCCN3CCCC3)CCC21 (some centres undefined),-4
Cc1cc2c(cc1O)NC(=O)CC2c1nccs1 (centres undefined),-29
Cc1ccc(C)c(OCC(=O)NC(C)c2n[nH]c(=O)[nH]2)c1C (centres undefined),-47
Cc1noc(-c2cc(=O)n(CC(=O)Nc3cccc(Cl)c3)c3ccccc23)n1,-10
Cn1cc(C(CNC(=O)Nc2cccc(Cl)c2)c2cccnc2)c2ccccc21 (centres undefined),i
CCOC(=O)c1c(NC(=S)NC(=O)c2ccccc2)sc(C)c1C,-73*
SMILES,Tgondii IFNg
Cc1ccc2c(=O)c3ccccc3n(CCCN)c2c1C,-87*!
CCOC(=O)CSC1=Nc2ccccc2C2=NC(CCC(=O)NCCc3ccccc3)C(=O)N12 (centres undefined),2
Cc1cccc(-c2[nH]c(C(C)(C)C)nc2-c2ccc3c(c2)OCO3)n1,-83*
CCNC(=O)C1(Cc2ccccc2-c2ccsc2)CN(C(=O)C(C)C)CCO1 (centres undefined),-21
CC[C@H](CC#N)OC(=O)N[C@@H](C)c1cccc(NC(=O)Nc2ccc(-c3cnco3)c(OC)c2)c1,-82*
Cc1ccc(NC(=O)c2c(O)c3cccnc3n(-c3cccc(F)c3)c2=O)c(F)c1,-4
Cc1cccc(CN2CC[C@]3(CCC[C@@H]3C(=O)N3CCOCC3)C2)n1,-23
COc1cc2ncnc(Nc3ccc(O)c(Br)c3)c2cc1OC,-74*
CCOc1cc(C(=O)NCCc2sc(-c3ccc(Cl)cc3)nc2C)cc(OCC)c1OCC,18
CC(C)NC(=O)N1CCC[C@]2(C(=O)N3CCOCC3)CN(Cc3cnn(C)c3)C[C@H]2C1,6
Cc1ccc2[nH]cc(-c3ccc(S(N)(=O)=O)s3)c2c1,5
COc1ncc(CN2C[C@H](N)C[C@H]2C(=O)NC(C)C)cn1,5
CC1CC(C)CN(C(=O)c2nc(-c3cccc(F)c3)n3c2CCCCC3)C1 (centres undefined),-54
Cc1cc(C)n(Cc2nc(-c3ccc(NC(=O)c4ccc(Cl)cc4)cc3)oc2C)n1,2
CC(C)n1cnc2c1C(C(=O)C1CCC(N(C)C)C1)N(Cc1ccccc1)CC2 (centres undefined),2
Cc1ccc(CN2CCN(Cc3cnc(C)[nH]3)CC2=O)cc1,1
Cc1ccc(-c2csnn2)cc1NC(=O)CCn1c(=O)oc2cc(Cl)ccc21,10
Cc1cc2cc(NC(=O)CNC(=O)c3nc4ncccn4n3)cc(Cl)c2o1,5
O=C(Cn1c(=O)cc(-c2nc(C3CC3)no2)c2ccccc21)NCc1cccc(Cl)c1,-10
O=C(Oc1cccc2cccnc12)c1cc2ccccc2o1,47
CCC[C@H](NC(=O)[C@@H]1[C@H]2CCC[C@H]2CN1C(=O)[C@@H](NC(=O)[C@@H](NC(=O)c1cnccn1)C1CCCCC1)C(C)(C)C)C(=O)C(=O)NC1CC1,-74*
COC(=O)c1c(NCc2ccc(F)cc2)c2cccc(Cl)c2[nH]c1=O,-88*
O=C(c1ccccc1)n1ccc(-c2cccs2)n1,-23
Cc1ccc(S(=O)(=O)Nc2ccc3c(c2)C(=O)N([C@@H](C)CO)C[C@@H](C)[C@H](CN(C)S(=O)(=O)c2cccs2)OCCCC[C@@H](C)O3)cc1,-103*
